Bioassay records: PubChem BioAssay, The Scripps Research Institute Molecular Screening Center
Compounds with a hit are over-represented: about 4.1% of the library has one in this group of screens.
DAX1 inh-1: inhibits human nuclear receptor DAX1; inhibition, % at 6.75 µM; HEK293 Gal4-DAX1 luciferase reporter, luminescence; P51843; 340,000 tested, 0.99% active;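 active = inhibition above the mean over all tested compounds plus 3 SD, cut at about 4.2% in these data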;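 note: 0% = DAX1-transfected cells with DMSO and 100% = empty-vector control cells with DMSO; inhibition shows as a rise in luminescence from relieved DAX1 repression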
ssDAF-12 act: activates DAF-12 receptor from parasite S. stercoralis; activation, % at 6.8 µM; 370,000 tested, 1% active; HEK293 ssDAF-12/GRIP1 lit1-tk-luc reporter, luminescence; % of 3 µM dafachronic acid response; AID 652126;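 active = activation above the mean over all tested compounds plus 3 SD, cut at about 0.9% in these data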;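 note: 0% = DMSO-only wells and 100% = 3 µM delta7-dafachronic acid wells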
hcDAF12 agonist: activates DAF-12 receptor from parasite H. contortus. activation, % at 6.8 µM. AID 652067. 370,000 tested, 1.4% active. HEK293 hcDAF-12 lit1-tk-luc reporter, luminescence; 0% DMSO, 100% Δ7-dafachronic acid;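 active = activation above the mean of all tested compounds plus 3 SD, cut at about 5.5% in these data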;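 note: 100% = response to 3 µM Δ7-dafachronic acid high control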
hgDAF12 agonist: activates the H. glycines DAF-12 receptor ligand-binding domain | HEK293 GAL4-hgDAF12 UAS-luciferase reporter, agonist luminescence; normalized to butyrate control | activation, % at 6.8 µM | 370,000 tested, 1.8% active;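 active = activation above a cutoff set at the mean of all screened compounds plus 3 SD, cut at about 10% in these data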;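 note: 0% = DMSO wells and 100% = sodium butyrate wells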
DAX1 inh-2: blocks DAX1 repression of SF-1 activated StAR promoter. inhibition, % at 6.8 µM. 370,000 tested, 1.1% active. HEK293T StAR-luciferase reporter, SF-1/DAX-1 repression relief;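 active = inhibition above the mean over all tested compounds plus 3 SD, cut at about 3.6% in these data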;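 note: 0% = DAX-1 cells with DMSO and 100% = cells lacking DAX-1 with DMSO; higher inhibition means more luminescence from relief of DAX-1 repression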
hgDAF12 conf: hgDAF-12 agonism, confirmation assay | shares compounds with hgDAF12 agonist | HEK293 GAL4-hgDAF12 luciferase reporter, agonist mode; percent of butyrate response | activation, % at 6.8 µM | 3,300 tested, 80% active;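 active = mean activation over triplicate wells above the hit cutoff derived from the earlier primary screen, cut at about 11% in these data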;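 note: 0% = DMSO low control and 100% = 2 mM sodium butyrate high control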
LXRb DAF12 ctr: activates human LXR-beta, counter-screen for DAF-12 agonists; shares compounds with hgDAF12 agonist; HEK293 Gal4-LXR luciferase reporter, 24 h; activation, % at 6.8 µM; 3,300 tested, under 10 active;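 active = mean activation of the triplicate above a set limit carried over from the primary screen, none filed active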
Target sequence (P55055 whole entry, looked up, the tested form may be a part): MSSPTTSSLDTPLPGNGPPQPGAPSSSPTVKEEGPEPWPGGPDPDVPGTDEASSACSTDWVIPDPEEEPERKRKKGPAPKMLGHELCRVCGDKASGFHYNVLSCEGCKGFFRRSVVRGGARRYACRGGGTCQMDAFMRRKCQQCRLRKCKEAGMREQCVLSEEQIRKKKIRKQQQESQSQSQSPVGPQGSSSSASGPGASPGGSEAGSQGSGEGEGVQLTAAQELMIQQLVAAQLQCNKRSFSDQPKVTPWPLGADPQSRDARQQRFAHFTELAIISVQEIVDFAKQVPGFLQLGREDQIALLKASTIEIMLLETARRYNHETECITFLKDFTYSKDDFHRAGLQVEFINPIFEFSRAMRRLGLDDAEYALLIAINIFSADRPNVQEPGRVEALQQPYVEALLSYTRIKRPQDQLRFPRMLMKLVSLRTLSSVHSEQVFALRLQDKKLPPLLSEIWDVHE
Starred values were filed as active, the others as inactive; . = no result given.

SMILES	DAX1 inh-1	ssDAF-12 act	hcDAF12 agonist	hgDAF12 agonist	DAX1 inh-2	hgDAF12 conf	LXRb DAF12 ctr
Nc1c(-c2ccc(Cl)cc2)cnn1-c1ccccc1	3	1	3	10	2	.	.
O=[N+]([O-])c1ccc2nc(-c3ccncc3)[nH]c2c1	3	-1	2	4	0	.	.
C/C(N)=C(/C#N)C(=O)CSc1nnc(Nc2ccccc2)s1	1	-1	3	15*	2	10	0
CCC(=O)c1ccc(OCc2ccccc2)c(OC)c1	4.7*	0	3	14*	4	10	1
COC(=O)c1cc2c(c3c4cc(OC)ccc4n(C(=O)c4ccccc4)c13)C(=O)N(Cc1ccco1)C2	.	-1	-3	-8	-4	.	.
COc1ccc(NC(=S)NC(=NS(=O)(=O)c2ccc(Cl)cc2)c2ccccc2)cc1	2	1	2	13*	3	10	0
COCCCN1C(=O)[C@H](CC(=O)NCC2CCCCC2)[C@]2(C(=O)OC)CCCCC=C12	.	-1	-1	-2	0	.	.
CCCSc1nn2c(=O)c3ccccc3nc2s1	0	-1	4	15*	3	16*	1
Cc1ccc(-c2cc(C(F)F)n3ncc(C(=O)Nc4ccc(S(=O)(=O)Nc5ccccc5C)cc4)c3n2)cc1	0	-1	0	0	-1	.	.
COc1cccc(CNC(=O)C2CCN(c3nnc(N4CCCC4=O)s3)CC2)c1	2	0	1	-1	0	.	.
CCc1ccc(OCc2ccc(C(=O)OC)o2)cc1	4	-1	4	17*	1	14*	1
O=C(O)c1ccc(-c2nc(-c3ccccc3)cs2)cc1	6.5*	0	2	13*	3	9	1
CC(=O)Nc1cccc(-c2nc3ccc(NC(C)=O)cc3s2)c1	1	1	4	19*	1	12*	1
COC(=O)c1ccc2nc(-c3cccc(Cl)c3)c(Cc3ccsc3)n2c1	.	-1	1	4	1	.	.
CC(C)CC1NC(=S)N(C2CCCCC2)C1=O (stereo not given)	1	0	1	0	-1	.	.
COc1cccc2cc(-c3nc4ccccc4[nH]3)c(=O)oc12	2	1.1*	5	15*	2	17*	1
CN1C(=O)c2cc(NC(=O)C3CCCCC3)ccc2OC[C@H]2O[C@@H](CC(=O)NC3CCCC3)CC[C@H]21	.	-1	-2	-1	-2	.	.
CCC/C(=N/NC(=O)c1cccc(Cl)c1)c1ccccc1	0	0	3	17*	2	0	0
O=C(N/N=C/c1cccc(OC(=O)c2ccco2)c1)c1ccc(F)cc1	1	0	3	17*	3	13*	0
Nc1cc2nc[nH]c2cc1N	0	0	6.1*	15*	3	6	0
N/C(=N\OC(=O)c1cccc([N+](=O)[O-])c1)c1ccccn1	4	0.9*	5.8*	15*	1	13*	1
c1ccc(Cc2nnc(-c3ccccc3)o2)cc1	4	0	2	14*	0	10	0
COc1ccccc1NC(=S)NC(=O)CCc1ccccc1	1	-1	0	0	0	.	.
O=C(Nc1ncccc1O)c1ccc(S(=O)(=O)NCc2ccco2)cc1	4	0	0	21*	4.3*	20*	0
OC(CNCc1ccccc1Cl)C(F)(F)F (stereo not given)	0	-2	-3	3	-1	.	.
CC(=O)Nc1nc2ncccn2c1-c1ccc(F)c(F)c1	.	-1	-1	0	0	.	.
O=C(NCc1ccccn1)[C@@H]1CCCN1C(=O)[C@@H]1CCCN1C(=O)c1ccc(Cl)cc1	.	0	-1	-1	-1	.	.
CCCCCCCCN1C(=O)[C@@H](CC(=O)NCc2cccc(C(F)(F)F)c2)C[C@@]2(C(=O)OC)C1=C[C@H](COCc1ccccc1)O[C@@H]2C	.	-1	0	-2	-2	.	.
O=C(CSc1nncs1)Nc1nnc(-c2ccccc2)o1	3	-1	-1	0	-1	.	.
